This is an account of results in PubChem BioAssay AID463187 (University of Pittsburgh Molecular Library Screening Center, 2010).

The term inhibition denotes the change of the read-out against control, counted positive when it falls.

The campaign covered roughly 220,000 compounds. About 1,500 (0.68%) were called active.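 How the source made its calls: active means Hck-Nef kinase inhibition above about 50% (limit read from the data); inactive means inhibition below that limit.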 The sample as a whole holds a higher share of actives than the screen did.

Chain of Tyrosine-protein kinase HCK (Homo sapiens) (P08631 whole entry, looked up): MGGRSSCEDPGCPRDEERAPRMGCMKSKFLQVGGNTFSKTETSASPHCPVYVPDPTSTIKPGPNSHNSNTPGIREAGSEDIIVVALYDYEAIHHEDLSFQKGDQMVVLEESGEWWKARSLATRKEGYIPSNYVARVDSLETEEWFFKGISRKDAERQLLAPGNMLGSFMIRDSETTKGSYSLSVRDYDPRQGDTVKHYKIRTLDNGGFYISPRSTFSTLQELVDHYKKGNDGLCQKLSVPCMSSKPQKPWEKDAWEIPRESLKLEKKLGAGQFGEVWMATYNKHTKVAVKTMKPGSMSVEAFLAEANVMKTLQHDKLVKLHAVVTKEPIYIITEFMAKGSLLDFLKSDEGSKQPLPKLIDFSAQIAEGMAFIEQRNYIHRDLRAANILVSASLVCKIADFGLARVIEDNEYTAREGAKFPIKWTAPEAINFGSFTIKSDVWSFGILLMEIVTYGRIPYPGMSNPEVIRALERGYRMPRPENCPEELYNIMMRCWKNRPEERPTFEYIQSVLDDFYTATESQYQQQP

This assay addresses Tyrosine-protein kinase HCK (Homo sapiens) (UniProt P08631). Briefly: Hck:Nef complex kinase activity blockers – biochemical, Z-Lyte FRET, 384-well, Hck-YEEI, primary screen (AID 463187).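 Further: 0% = DMSO with Hck plus Nef and 100% = Hck alone without Nef.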 The following applies: Recombinant Hck-YEEI plus Nef, Z-Lyte FRET kinase assay; at 20 µM; active compounds read high.
Turning to `Cc1cc(/C=C2/C(=N)N3C(=NC2=O)SN=C3S(C)(=O)=O)c(C)n1-c1ccccc1`, the inhibition is 0.408% (inactive).

Turning to `Cc1nnc(SCC(=O)NNC(=O)c2ccc(Cl)cc2)n1CC1CCCO1` (stereo not given), the inhibition is 22.1% (inactive).

`COc1ccc(/C=C2/C(=O)OCc3cc(OC)c(OC)cc32)c(OC)c1`: the inhibition is 1.93% (inactive).

As for `Cc1nnc(NC(=O)CSc2nc(C3CCCCC3)nc3ccccc23)s1`, the inhibition was -0.612% (inactive).

Take `Cc1cccc(C)c1NC(=O)C1(C)c2cccc[n+]2CC(=O)N1Cc1cccs1` (stereo not given): the inhibition was 16.8% (inactive).

With `C=CCOc1c2ccc(C(=O)N(CC)c3ccc(OC)cc3)cc2nn1C`, the inhibition is -0.652% (inactive).

Consider `Cc1ccc2nc(-c3ccncc3)cc(C(=O)Nc3ccc4c(c3)OCCO4)c2c1`, for which the inhibition is -4.23% (inactive).

Consider `O=C(NNC(=O)c1cccnc1)Nc1ccccc1`, for which the inhibition was -0.546% (inactive).

Take `COc1ccc(Cl)cc1C(=O)NCc1cn(C)nc1C`: the inhibition is 0.825% (inactive).

Turning to `Cn1cnnc1Sc1ccc(CN2CCN(C3CCCC3)C(CCO)C2)o1` (stereo not given), the inhibition was -5.92% (inactive).

Turning to `O=[N+]([O-])c1cccc(Nc2c3ccccc3nc3ccccc23)c1`, the inhibition is 64.5% (active).

On to `O=C(NCc1ccccc1)C1CCCN(S(=O)(=O)c2cccs2)C1` (stereo not given), for which the inhibition is -1.98% (inactive).

Regarding `CO/N=C(\N)c1ccc([N+](=O)[O-])cc1`, the inhibition is 3.14% (inactive).

On to `Cc1cc(Br)ccc1SCC(=O)OCC(=O)NCc1ccc2c(c1)OCO2`, for which the inhibition is -1.74% (inactive).

As to `CC(CNc1ccc([N+](=O)[O-])c2cccnc12)Nc1c([N+](=O)[O-])cc(C(F)(F)F)cc1[N+](=O)[O-]` (stereo not given), the inhibition is -2.43% (inactive).

As to `CCCCN(CCCC)CC(O)Cn1c2ccccc2c(=O)c2ccccc21` (stereo not given), the inhibition is 119% (active).

For the molecule `COc1ccc(CCNC(=O)COC(=O)/C=C/c2cccs2)cc1OC`, the inhibition was 19.3% (inactive).

Take `Cc1cc(C(=O)N/N=C/c2ccc(O)c([N+](=O)[O-])c2)c(C)n1-c1ccc(F)cc1`: the inhibition is 18.7% (inactive).

Consider `COCCCn1c(-c2cccs2)nc2nc3ccccc3nc21`, for which the inhibition was 67.9% (active).

Turning to `COCc1cc(C)nc2sc(C(=O)NC3CCCCC3)c(N)c12`, the inhibition was 1.3% (inactive).

Consider `O=C(N/N=C/c1ccco1)c1ccc(NC(=O)C2CC2)cc1`, for which the inhibition was 1.97% (inactive).

Turning to `COCC(C)NC(=O)COc1nncc2ccccc12` (stereo not given), the inhibition is 21.5% (inactive).

`Cc1c(-c2cccc(Cl)c2)nc2ccccc2c1C(=O)OCC(=O)N(C)C1CCS(=O)(=O)C1` (stereo not given): the inhibition was -3.32% (inactive).

For `Cc1cc(NC(=O)CN2C(=O)NC(CCc3ccccc3)C2=O)no1` (stereo not given), the inhibition is -23.9% (inactive).

For `FC(F)(F)c1ccc(CN2C[C@@H]3C(c4ccccc4)C4(c5ccccc5)CC3(C4)[C@H]2c2ccccc2)cc1` (stereo not given in full), the inhibition was 17.4% (inactive).

For the molecule `O=C(NCc1ccco1)c1nn2cccnc2c1Cl`, the inhibition was 20.7% (inactive).

On to `CCc1nnc(NC(=O)CSc2nc(SC)ns2)s1`, for which the inhibition is 8.82% (inactive).

`Cc1ccc2nc(-c3cccc(Br)c3)cc(C(=O)Nn3cnnc3)c2c1`: the inhibition is -7.45% (inactive).

Regarding `COc1ccc(N=Cc2c(O)[nH]c3ccccc23)cc1OC`, the inhibition is 53% (active).

As for `CCN(CC)CCn1c(N)c(S(=O)(=O)c2ccccc2)c2nc3ccccc3nc21`, the inhibition is 11.1% (inactive).

Regarding `CC(=O)NC(=S)NNC(=O)c1ccc(Br)cc1`, the inhibition is -1.36% (inactive).

For the molecule `COc1cccc(C(=O)N2CCCC(CCC(=O)NCc3ccc(F)c(F)c3)C2)c1` (stereo not given), the inhibition is 18.6% (inactive).

For the molecule `CCCCCC(=O)Nc1ccc(S(=O)(=O)Nc2ccc(Cl)nn2)cc1`, the inhibition was -1.44% (inactive).

As to `Cc1c(C(=O)Nc2ccccc2Cl)oc2ccc(S(=O)(=O)N3CCC4(CC3)OCCO4)cc12`, the inhibition was 74.2% (active).

Turning to `Cc1ccc(-n2c(C)cc(/C=N/Nc3ccc([N+](=O)[O-])cn3)c2C)c(C)c1`, the inhibition was 0.189% (inactive).

On to `O=[N+]([O-])c1ccccc1N/N=C1\CCc2ccccc21`, for which the inhibition was -4.18% (inactive).

Take `Cc1cccc(-n2c(SCC(N)=O)nc3c(c2=O)C2(CCCCC2)Cc2ccccc2-3)c1`: the inhibition was 6.81% (inactive).

On to `CS(=O)(=O)N(CC(=O)N1CCN(Cc2ccccc2)CC1)c1ccc2c(c1)OCCO2`, for which the inhibition was 1.45% (inactive).

Regarding `Cc1ccc2cc(CCNC(=O)c3ccc4c(c3)OCO4)c(=O)[nH]c2c1`, the inhibition is 0.571% (inactive).

As to `O=C1/C(=C/c2cccs2)CCC1C1CCCC1` (stereo not given), the inhibition is 26% (inactive).

For the molecule `Oc1c(Cl)cc(Cl)c(Cl)c1Cc1c(O)c(Cl)cc(Cl)c1Cl`, the inhibition is 58.4% (active).

With `Cc1ccc2nc(-c3ccncc3)cc(C(=O)Nc3ccc(OC(F)F)cc3)c2c1`, the inhibition was 53.4% (active).

With `CCOC(=O)COc1cc(O)c2c(=O)cc(-c3ccccc3)oc2c1`, the inhibition was 20.1% (inactive).

On to `COc1ccc(N(CC(=O)NC2CCCC2)C(=O)CS(=O)CC(=O)Nc2ccc3c(c2)OCO3)cc1` (stereo not given), for which the inhibition was 20.7% (inactive).

Take `CCn1c(=N)c(S(=O)(=O)c2ccc(F)cc2)cc2c(=O)n3ccccc3nc21`: the inhibition was 11.1% (inactive).

Take `CC(C)Cc1nn2c(=O)cc(O)nc2s1`: the inhibition was 1.45% (inactive).

On to `CCOc1ccc(C2c3[nH]c4ccccc4c3CCN2Cc2cccn2-c2ncccn2)cc1` (stereo not given), for which the inhibition is 15.4% (inactive).

With `Clc1ccc(-n2nnnc2CN2CCCCC2)cc1Cl`, the inhibition is 2.13% (inactive).

Regarding `Cc1cc(C)nc(NNC2=CC(=O)CC(C)(C)C2)n1`, the inhibition was 22.8% (inactive).

In the case of `O=C(Cc1ccccc1)Nc1cccc(C(=O)N/N=C/c2ccco2)c1`, the inhibition is 54.9% (active).

Consider `CCCc1cc(=O)oc2c(C)c(O)c(CN3CCCCC3)cc12`, for which the inhibition was 31% (inactive).

Consider `COc1ccc(C2=NN(C(=O)CCC(=O)O)C(c3cccs3)C2)cc1OC` (stereo not given), for which the inhibition is 19.1% (inactive).

Turning to `COC(=O)C1=CN(Cc2ccc(OC)c(OC)c2)C=C(C(=O)OC)C1c1cccs1`, the inhibition was 79.3% (active).

As for `CS(=O)(=O)N(CC(O)Cn1c2ccccc2c2ccccc21)c1cccc2ccccc12` (stereo not given), the inhibition was 0.481% (inactive).

Regarding `Cc1cc(-c2csc(N)n2)c(C)n1-c1ccccc1`, the inhibition was 7.5% (inactive).

As to `CCOC(=O)c1cc2n(c1N)-c1ccccc1C2=O`, the inhibition was -1.56% (inactive).

Take `C=C(C)COc1ccc(-c2n[nH]c(C)c2-c2ccccc2)c(O)c1`: the inhibition was -0.0537% (inactive).

Consider `Cc1cccc(NS(=O)(=O)c2ccc(C)c(C(N)=O)c2)c1`, for which the inhibition was -7.85% (inactive).

As for `OCc1nc(CO)n(Cc2ccccc2)n1`, the inhibition was 0.365% (inactive).

Regarding `N=c1ccn(CC(=O)NC(N)=O)c2ccccc12`, the inhibition is 0.937% (inactive).

For `O=C(Nc1ccc(S(=O)(=O)Nc2nccs2)cc1)c1cc(=O)[nH]c2ccccc12`, the inhibition is 8.68% (inactive).

Regarding `O=C(OCC1O[C@@H](OC(=O)c2cc(O)c(O)c(O)c2)[C@@H](OC(=O)c2cc(O)c(O)c(O)c2)[C@@H](OC(=O)c2cc(O)c(O)c(O)c2)[C@@H]1OC(=O)c1cc(O)c(O)c(O)c1)c1cc(O)c(O)c(O)c1` (stereo not given in full), the inhibition is 97.6% (active).

Turning to `Clc1ccc2c(c1)C1=C(C(c3ccncc3)O2)C(c2ccc(Br)cc2)n2ncnc2N1` (stereo not given), the inhibition is 83.6% (active).

As for `O=C(CN1CCN(c2ccc(O)cc2)CC1)Nc1cc(S(=O)(=O)N2CCOCC2)ccc1Cl`, the inhibition is 12.6% (inactive).

`Cc1sc2c(c1C)c(=O)n(-c1ccccc1)c(=O)n2CC(=O)NCC1CCCO1` (stereo not given): the inhibition was -19.9% (inactive).

For `O=C(NCc1ccccc1)C1CCCN(c2nc3ccsc3c(=O)s2)C1` (stereo not given), the inhibition was 63.7% (active).

For the molecule `O=C1c2ccccc2S(=O)(=O)N1CC(O)Cn1c2ccccc2c2ccccc21` (stereo not given), the inhibition is 0.294% (inactive).

With `Cc1ccc(N(CC(=O)Nc2cc(C)cc(C)c2)S(=O)(=O)c2cccc3nonc23)cc1`, the inhibition is 2.67% (inactive).

With `O=C(O)CCn1cc(/C=C/C(=O)c2ccc(Cl)cc2)c(-c2cccc(Br)c2)n1`, the inhibition was 55% (active).

On to `O=C(c1cnn(-c2ccc(Cl)cc2)c1)c1ccccc1O`, for which the inhibition was 17% (inactive).

In the case of `Cc1ccc(-n2c(=O)c(C#N)cc3c(=O)n4ccccc4nc32)cc1C`, the inhibition was 73.3% (active).

Take `CN(C)CC(C)(C)CNC(=O)c1cc(Br)cc(Br)c1O`: the inhibition is 21.9% (inactive).

Take `Cc1cc(C)c2c(n1)nn1c(-n3ccnc3)cc(C)nc21`: the inhibition was 5.47% (inactive).

For `OC(c1nnc(-c2ccccc2)o1)c1cccs1` (stereo not given), the inhibition was 52.9% (active).

On to `CC(C)(C)NC(=O)COC(=O)c1cc(Br)ccc1Cl`, for which the inhibition is -0.533% (inactive).

On to `CCN(CC)c1ccc2cc(C(=O)O)c(=O)oc2c1`, for which the inhibition was 179% (active).

With `O=C(CCSCCc1ccccn1)Nc1nccs1`, the inhibition is 7.74% (inactive).

Take `CN(C)C(=S)Nc1ccc(Br)cc1Cl`: the inhibition is 14.6% (inactive).

On to `Cc1ccc(NC(=S)N2CCCC(c3ccccc3)=N2)cc1`, for which the inhibition is -10% (inactive).

On to `O=[N+]([O-])c1ccc(F)cc1Oc1nc(-c2cccnc2)nc2ccccc12`, for which the inhibition is 13.2% (inactive).

Regarding `CC(C)n1cnc2c(Nc3cccc(Cl)c3)nc(N(CCO)CCCO)nc21`, the inhibition was 112% (active).

Consider `CC1CN(S(=O)(=O)c2ccccc2)C(C)CN1S(=O)(=O)c1ccccc1` (stereo not given), for which the inhibition was 2.18% (inactive).

As to `CCS(=O)(=O)C1=NSC2=NC(=O)/C(=C\c3cc(C)n(-c4cccc(OC)c4)c3C)C(=N)N21`, the inhibition was 55.1% (active).

As for `Cc1nc2ccccc2n1CC(=O)N/N=C/c1cccnc1`, the inhibition was 24.3% (inactive).

In the case of `CCc1ccc(Nc2nnc(SCC(=O)c3ccc4c(c3)NC(=O)CO4)s2)cc1`, the inhibition is 105% (active).

Turning to `COC(=O)CCCC1=CC2=CC(=O)C(C)(OC(=O)c3cccs3)C(=O)C2=CN1CC(C)C` (stereo not given), the inhibition is 23.4% (inactive).

Regarding `O=C1c2ccccc2NC(c2ccccc2O)N1NS(=O)(=O)c1ccccc1` (stereo not given), the inhibition was 24.7% (inactive).

On to `Cc1ccc(C)c(NC(=S)NCC(c2cccnc2)N2CCOCC2)c1` (stereo not given), for which the inhibition was 0.595% (inactive).

`O=C(N/N=C/c1ccco1)c1ccc(C(=O)N/N=C/c2ccco2)o1`: the inhibition is -0.711% (inactive).

Consider `O=C(NC1CCCCCC1)c1cccnc1Sc1ccc(Cl)cc1`, for which the inhibition is 2.04% (inactive).

`CCc1nnc(NC(=O)/C=C/c2ccc(C)o2)s1`: the inhibition was 2.58% (inactive).

As to `COc1ccc(C(=O)O/N=C(\N)Cc2ccc(Cl)cc2Cl)cc1OC`, the inhibition is 3.19% (inactive).

`CCC1=NN2C(=N)/C(=C/c3cc(C)n(-c4ccccc4)c3C)C(=O)N=C2S1`: the inhibition is 15.3% (inactive).

Regarding `CCN(CC)c1ccc2cc(C(N)=O)/c(=N\NC(=O)c3ccncc3)oc2c1`, the inhibition was -3.77% (inactive).

For `COc1ccc(-c2cc3nc(C)c(CCC(=O)NC(C)CCc4ccco4)c(C)n3n2)c(OC)c1` (stereo not given), the inhibition is -1.24% (inactive).
